Screening data deposited in PubChem BioAssay by National Center for Advancing Translational Sciences (NCATS).
An excerpt weighted towards active compounds, which were near 7% of everything screened.
DRD3 antagonist = antagonists of human D3 dopamine receptor; 360,000 compounds, 2.5% hits; P35462; D3R cells, DiscoveRx beta-arrestin luminescence, antagonist mode; active compounds read low; max response, negative = inhibition, %; in the data active means max response below about -50%; inconclusive means no clear call, values can overlap the other calls; further: on the % scale 0 is the no-effect control and ±100 the full control effect
Target sequence (P35462 whole entry, looked up): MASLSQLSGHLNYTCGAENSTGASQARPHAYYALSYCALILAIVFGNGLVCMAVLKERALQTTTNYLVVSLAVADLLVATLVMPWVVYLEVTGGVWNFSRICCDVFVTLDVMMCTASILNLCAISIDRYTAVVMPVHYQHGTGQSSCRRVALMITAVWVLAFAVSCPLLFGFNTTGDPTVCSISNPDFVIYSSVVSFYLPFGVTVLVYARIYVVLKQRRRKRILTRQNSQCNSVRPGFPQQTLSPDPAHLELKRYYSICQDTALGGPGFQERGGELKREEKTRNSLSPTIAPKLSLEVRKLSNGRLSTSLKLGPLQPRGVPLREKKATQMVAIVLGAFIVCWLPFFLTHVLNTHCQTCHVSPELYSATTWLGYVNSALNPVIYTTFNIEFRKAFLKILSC
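Cells plated overnight at 1500 cells/well, then exposed to library compounds with dopamine controls for 90 minutes at 37 degrees C. DiscoveRx reagent added for 30–60 minutes at room temperature; luminescence read, quantitative HTS format.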
ATXN2 expr inh = inhibitors of ATXN2 expression; HEK-293 ATXN2-luciferase reporter, luminescence, 24 h; Potency, µM (highest dose often 57 µM), for the others: at the highest dose activity change, negative = inhibition, usual class: inhibitors; 360,000 compounds, 0.72% hits; AID 1745845; further: potency means the concentration at half of the fitted maximal effect; on the % scale 0 is the no-effect control and ±100 the full control effect; nearly all actives have a fitted effect of over 55% in size
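qHTS (up to 57 uM final) was run with 24 h compound exposure of reporter cells at 37 °C. Each well was multiplexed: SteadyGlo luminescence measured ATXN2-luciferase expression after a fluorogenic Gly-Phe-AFC viability readout (25 uM final).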
Integrin act MD = integrin-mediated muscular dystrophy alleviation activation; alpha7betagal myoblasts, beta-gal FDG fluorescence, 48 h; Potency, µM (titrated, usually from 38.3 µM), for the others: at the top dose activation, usual class: activators; 350,000 compounds, 0.064% hits; AID 624291;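 further: potency means the concentration at half of the fitted maximal effect; 100% = response of the positive control SU9516; nearly all actives have a fitted effect of over 60% in size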
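Alpha7betagal+/- myoblasts (passage 13) were plated 16-24 hr, then exposed to compounds (1:260 dilution of DMSO stock) for 48 hours at 37C. After MPER lysis, β-galactosidase reporter activity was read as FDG fluorescence (ex 480/em 540) after 30 minutes.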
ATXN viability = viability counter-screen for ATXN expression inhibitors; S2 cells (HEK-293 line with an ATXN2-luciferase reporter) viability, CellTiter-Fluor protease fluorescence, 24 h; Potency, µM (doses to about 56.7 µM), most hits filed as cytotoxic; 400,000 compounds, 0.49% hits; AID 651635; further: potency means the concentration at half of the fitted maximal effect; nearly all actives have a fitted effect of over 40% in size
IL-1B inflam inh = inhibitors of inflammasome signaling (IL-1 beta secretion). 360,000 compounds, 4.7% hits. activity change, % at 57.5 µM. THP-1 LPS/ATP IL-1B secretion, AlphaLISA, 16 h; active compounds read low; in the data active means activity change below about -50%; inconclusive means mostly about -30% to -49%; further: on the % scale 0 is the no-effect control and ±100 the full control effect
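THP-1 cells pretreated 1 hr with compounds (up to 57.5 uM final), then stimulated with LPS (250 ng/mL final) plus ATP (1.25 mM final); secreted IL-1B measured by AlphaLISA after 16 hr, decreased signal indicating inhibition.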
DRD3 agonist = activates the human D3 dopamine receptor; D3R DiscoveRx beta-arrestin cells, luminescence, 90 min; max activation, %; 410,000 compounds, 0.58% hits; AID 652048; in the data active means max activation above about 30%; further: 0% is about no effect
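Agonist-mode cell screen: cells plated at 1500/well and incubated overnight at 37 °C, then exposed to library compounds for 90 min at 37 °C. Detection reagent was added for 30–60 min at room temperature, and luminescence was read.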
* = called active by the depositor; i = inactive; ? = inconclusive; · = no result shown; [ ] = remark or other dose. Unless noted, the call rests on the fitted dose curve; in most records, active means well fitted curve in the direction sought with a large enough effect; inconclusive means small, poorly fitted or top-dose-only effect, or another doubt; inactive means no such curve, though single readings can be large; an effect the other way counts as inactive or inconclusive.

SMILES	DRD3 antagonist	ATXN2 expr inh	Integrin act MD	ATXN viability	IL-1B inflam inh	DRD3 agonist
COc1ccc(NC(=S)NC(NC(=O)c2ccccc2Cl)C(Cl)(Cl)Cl)c([N+](=O)[O-])c1 (stereo not given)	-25	29%	-22%	i	-87*	-10
COc1ccc(-c2cn(-c3ccc(Br)cc3)c3[n+]2CCS3)cc1	5	-13%	-38%	i	-76*	-11
COc1ccc(N2C(=O)CC(N3CCN(c4ccccc4OC)CC3)C2=O)cc1 (stereo not given)	7	-7%	23%	i	36	-14
O=C(CSc1nc2c([nH]c3ccccc32)c(=O)n1-c1ccc(F)cc1)NCc1ccccc1	·	0%	·	i	·	2
COc1ccc(CN(Cc2ccco2)c2cnc(S(C)(=O)=O)nc2C(=O)Nc2ccc(C)c(C)c2)cc1	·	-5%	·	i	·	-2
COC(=O)c1nn(-c2ccccc2)c(=O)cc1Oc1ccc(Cl)cc1	5	-11%	1%	i	6	-5
CCOC(=O)c1[nH]cnc1C(=O)Nc1ccccn1	-11	-21%	44%	i	-64*	-7
CCCOC(=O)c1c(NC(=O)/C=C/c2cnn(C)c2C)sc(C(=O)OCC)c1C	36	-2%	0%	i	2	20
Cc1ccc(OCCn2c(CNc3cccc(C)c3)nc3ccccc32)cc1	·	-16%	·	i	·	2
CN(C)c1ccc(C=Cc2nccc3ccccc23)cc1	19	-11%	·	·	-22	3
CCc1ccc(S(=O)(=O)NCc2cccs2)cc1	-65*	-4%	20%	i	-16	-5
Cc1ccc(S(=O)(=O)N2CCN(C(=O)CSc3nccn3C)CC2)cc1	-3	-1%	43%	i	-6	-5
Cc1ccccc1-c1cc2nc(NCCCN(C)C)n(C)c(=O)c2s1	4	-2%	·	i	-81*	-5
CN(C)CCNc1ccc(CO)c2oc3ccc(O)cc3c(=O)c12	0	21µM*	-52%	27µM*	-98*	-10
O=C(Nc1nnc(S(=O)(=O)N2CCCC2)s1)c1ccccc1Cl	9	2%	-8%	i	-2	1
COC(=O)c1cc(=O)nc2scc(C)n12	-17	-11%	-15%	i	15	-5
CC1Cc2ccccc2N1S(=O)(=O)c1cccc(C(=O)N2CCN(c3ncccn3)CC2)c1 (stereo not given)	3	-30%	-2%	i	-66*	-9
S=C(Nc1ccc2c(c1)OCO2)NC1CCN(Cc2ccccc2)CC1	-65*	1%	-9%	i	-8	-59
CCOc1ccc(-c2c(C)nn3c(C)c(C(=O)NCc4ccc(Cl)cc4)cnc23)cc1OCC	·	-4%	·	i	·	10
CCC(C)NC(=O)c1ccc(NC(=O)C2CCCO2)cc1 (stereo not given)	26	4%	18%	i	-4	-2
CCCCn1c(SCC(=O)Nc2cccc(OC)c2)nc2ccsc2c1=O	·	·	·	·	·	-4
CC1CCN(C(c2ccc(N(C)C)cc2)c2nnnn2C(C)(C)C)CC1 (stereo not given)	2	7%	7%	i	7	-4
CCCC(=O)Nc1ccc2c(c1)nc(CCN1CCC(C)CC1)n2C	-3	·	2%	i	-14	-5
CC(C)(C)NCCOCCOc1ccc(Cl)cc1C(C)(C)C	?	·	-45%	?	-6	-1
O=C(O)c1cc(/C=N\O)ccc1OCc1ccccc1	11	6%	-5%	?	5	2
SMILES	DRD3 antagonist	ATXN2 expr inh	Integrin act MD	ATXN viability	IL-1B inflam inh	DRD3 agonist
Cc1ccc(C)c(S(=O)(=O)Nc2ccc(C(=O)N3CCOCC3)cc2)c1	-51*	·	8%	i	?	-2
O=S(=O)(Cc1ccccc1)/C1=C(\N2CCOCC2)CCCCCC1	14	4%	7%	i	-13	-11
Cc1nnc(SC(C)C(=O)Nc2ccc(Cl)cn2)n1Cc1ccccc1 (stereo not given)	?	?	7%	i	-60*	-23
O=C(NCCS(=O)(=O)N1CCCCCC1)c1ccccc1	0	-7%	11%	i	-10	-4
CCN(CC)S(=O)(=O)c1ccc(O)c(C(=O)OCC(=O)Nc2ccc(OC(F)(F)F)cc2)c1	-23	-19%	19%	i	-52*	-2
Cc1cc(C)cc(NS(=O)(=O)c2ccc3c(c2)CCCN3C(=O)C2CCC2)c1	·	?	·	25µM*	·	3
COc1ccc2[nH]c3c(N4CCN(Cc5ccc6c(c5)OCO6)CC4)ncnc3c2c1	9	28µM*	-52%	?	?	0
CCN(CC)CCNC(=O)c1ccc2nc(-c3ccccc3)c(-c3ccc(CN4CCC(n5c(=O)[nH]c6ccccc65)CC4)cc3)nc2c1	·	27µM*	·	·	·	·
CCN(CC)c1ncnc2c1ncn2Cc1c(Cl)cccc1Cl	?	45%	-10%	i	-8	-6
CC(CC(=O)N1CCN(C(=O)c2ccccc2)CC1)c1ccccc1 (stereo not given)	3	-8%	23%	i	8	-2
Cc1[nH]n2c(=O)cc(C(C)(C)C)nc2c1-c1ccccc1	17	18µM*	-23%	i	34	4
O=C(NCc1cc(C(F)(F)F)ccc1Cl)c1cccc2c1C(=O)c1ccc(N3CCC(N4CCCCC4)CC3)cc1S2(=O)=O	21	25µM*	-46%	?	92	-3
COc1ccc(C(=O)C2CCCN(Cc3cccn3-c3ccccn3)C2)c(OC)c1 (stereo not given)	-9	?	-40%	?	-93*	-10
COc1cc(/C=N/OCC(=O)NC2CCCCC2)ccc1OCc1ccccc1	11	20%	-18%	i	?	1
COc1ccc(NC(=O)c2ccc3c(c2)n(C)c(=O)n3C)cc1	-3	8%	-24%	i	-56*	-8
O=C(C[C@H]1CC[C@@H]2[C@H](COC[C@H](O)CN2Cc2nccs2)O1)NCc1ccccc1Cl	9	·	·	·	-14	7
